Source: PubChem (The Scripps Research Institute Molecular Screening Center)
ssDAF-12 act: activates DAF-12 receptor from parasite S. stercoralis; HEK293 ssDAF-12/GRIP1 lit1-tk-luc reporter, luminescence; % of 3 µM dafachronic acid response; activation, % at 6.8 µM; 1% of 370,000 active; AID 652126;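 active = activation above the mean over all tested compounds plus 3 SD, cut at about 0.9% in these data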;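 note: 0% = DMSO-only wells and 100% = 3 µM delta7-dafachronic acid wells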
DAX1 inh-1: inhibits human nuclear receptor DAX1 | P51843 | AID 504766 | 0.99% of 340,000 active | inhibition, % at 6.75 µM | HEK293 Gal4-DAX1 luciferase reporter, luminescence;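 active = inhibition above the mean over all tested compounds plus 3 SD, cut at about 4.2% in these data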;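 note: 0% = DAX1-transfected cells with DMSO and 100% = empty-vector control cells with DMSO; inhibition shows as a rise in luminescence from relieved DAX1 repression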
hgDAF12 agonist: hgDAF-12 agonism, primary luciferase screen; HEK293 GAL4-hgDAF12 UAS-luciferase reporter, agonist luminescence; normalized to butyrate control; activation, % at 6.8 µM; 1.8% of 370,000 active; AID 687014;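 active = activation above a cutoff set at the mean of all screened compounds plus 3 SD, cut at about 10% in these data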;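 note: 0% = DMSO wells and 100% = sodium butyrate wells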
hcDAF-12 act: H. contortus DAF-12 activation, primary screen | 1.4% of 370,000 active | HEK293 hcDAF-12 lit1-tk-luc reporter, luminescence; 0% DMSO, 100% Δ7-dafachronic acid | activation, % at 6.8 µM;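 active = activation above the mean of all tested compounds plus 3 SD, cut at about 5.5% in these data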;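 note: 100% = response to 3 µM Δ7-dafachronic acid high control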
DAX1 inh-2: inhibitors of DAX1 repression of SF-1 activated StAR promoter | 1.1% of 370,000 active | AID 652010 | inhibition, % at 6.8 µM | HEK293T StAR-luciferase reporter, SF-1/DAX-1 repression relief;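 active = inhibition above the mean over all tested compounds plus 3 SD, cut at about 3.6% in these data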;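 note: 0% = DAX-1 cells with DMSO and 100% = cells lacking DAX-1 with DMSO; higher inhibition means more luminescence from relief of DAX-1 repression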
LXR ag: counter-screen for hcDAF-12 agonists: agonists of human LXR-beta. activation, % at 6.8 µM. 3,400 tested, under 10 active. HEK293 Gal4-LXR tk-luc reporter, luminescence, 24 h; normalized: DMSO 0%, positive control 100%. shares compounds with hcDAF-12 act;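 active = mean percent activation of the reporter above a cutoff set as the average over tested compounds plus their standard deviation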
Target sequence (P55055 whole entry, looked up, the tested form may be a part): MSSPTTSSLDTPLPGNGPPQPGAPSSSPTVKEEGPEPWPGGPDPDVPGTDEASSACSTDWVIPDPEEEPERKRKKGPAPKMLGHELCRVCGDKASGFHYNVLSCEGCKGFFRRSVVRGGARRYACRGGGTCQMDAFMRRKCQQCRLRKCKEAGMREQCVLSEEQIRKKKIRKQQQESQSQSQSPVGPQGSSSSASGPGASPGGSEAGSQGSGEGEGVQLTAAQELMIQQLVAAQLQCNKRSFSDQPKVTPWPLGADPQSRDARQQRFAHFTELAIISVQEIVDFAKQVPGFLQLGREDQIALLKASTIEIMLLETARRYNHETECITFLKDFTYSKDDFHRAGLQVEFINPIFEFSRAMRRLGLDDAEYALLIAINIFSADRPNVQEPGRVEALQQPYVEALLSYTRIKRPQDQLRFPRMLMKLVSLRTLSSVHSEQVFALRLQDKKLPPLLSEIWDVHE
hcDAF12 conf: hcDAF-12 agonism, confirmation assay; 61% of 3,400 active; AID 743032; HEK293 hcDAF-12 lit1-tk-luc reporter, luminescence; % of Δ7-dafachronic acid response; activation, % at 6.8 µM; shares compounds with hcDAF-12 act;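 active = mean activation across triplicate tests above the threshold derived from the earlier primary screen, cut at about 5.5% in these data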;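 note: 0% = DMSO only wells and 100% = 3 µM Δ7-dafachronic acid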
* hit, by the source's call. Most compounds without a hit are left out; they make up all but 4.1% or so of the library.

`Cc1cc(/C=C2\SC(=S)NC2=O)c(C)n1-c1ccccc1` gave ssDAF-12 act 1.6*, hgDAF12 agonist 8, hcDAF-12 act 13*, DAX1 inh-2 2, LXR ag 1 and hcDAF12 conf 13*.
Screening Cc1ccc(C)c(NC(=O)CNS(=O)(=O)c2ccc3[nH]c(=O)oc3c2)c1 returned ssDAF-12 act -1, hgDAF12 agonist 1, hcDAF-12 act 0 and DAX1 inh-2 0.
`COc1ccc(CCNC(=O)C2CC(c3ccccc3[N+](=O)[O-])=NO2)cc1` (configuration not stated) gave ssDAF-12 act 1.3*, DAX1 inh-1 4, hgDAF12 agonist 8, hcDAF-12 act 7.6*, DAX1 inh-2 1, LXR ag 1 and hcDAF12 conf 6.6*.
Screening Cc1ccc(/C(O)=C2\C(=O)C(=O)N(Cc3cccnc3)C2c2ccccc2[N+](=O)[O-])cc1 (configuration not stated) returned ssDAF-12 act 1.7*, DAX1 inh-1 0, hgDAF12 agonist 13*, hcDAF-12 act 9.7*, DAX1 inh-2 2, LXR ag 0 and hcDAF12 conf 6.8*.
For O=C(NC(=S)Nc1ccccc1C(=O)O)c1ccc2ccccc2c1 the results were ssDAF-12 act -1, DAX1 inh-1 -1, hgDAF12 agonist 1, hcDAF-12 act -1 and DAX1 inh-2 0.
`CN(C)c1ccc(C(=O)NCC2CCN(C(=O)C(=O)c3cccs3)CC2)cc1` gave ssDAF-12 act -1, hgDAF12 agonist -1, hcDAF-12 act -1 and DAX1 inh-2 -1.
`COc1cccc(C(=O)Nc2nc3ccccc3[nH]2)c1` gave ssDAF-12 act 0, DAX1 inh-1 -4, hgDAF12 agonist 11*, hcDAF-12 act 7.4*, DAX1 inh-2 3, LXR ag 2 and hcDAF12 conf 8.0*.
Screening O=C(CSc1nnc(-c2ccccc2)n1Cc1ccco1)Nc1ccc(Oc2ccccc2)cc1 returned ssDAF-12 act -2, hgDAF12 agonist 1, hcDAF-12 act -4 and DAX1 inh-2 -2.
Screening Cn1c(CNc2ccccc2)nc2ccccc21 returned ssDAF-12 act 1.1*, DAX1 inh-1 2, hgDAF12 agonist 10, hcDAF-12 act 8.7*, DAX1 inh-2 2, LXR ag 0 and hcDAF12 conf 6.9*.
C=CCOc1ccc(C(c2c(C(=O)O)[nH]c3ccccc23)c2c(C(=O)O)[nH]c3ccccc23)cc1 was read as ssDAF-12 act 0, DAX1 inh-1 2, hgDAF12 agonist 3, hcDAF-12 act 7.5*, DAX1 inh-2 0, LXR ag 0 and hcDAF12 conf 7.6*.
Screening Cc1ccccc1OCC(=O)NCCCNC(=O)c1ccncc1 returned ssDAF-12 act -1, DAX1 inh-1 2, hgDAF12 agonist 2, hcDAF-12 act -1 and DAX1 inh-2 0.
For COC(=O)c1ccc(/C=C/c2nc3ccccc3c(=O)[nH]2)cc1 the results were ssDAF-12 act -1, DAX1 inh-1 0, hgDAF12 agonist 3, hcDAF-12 act 0 and DAX1 inh-2 0.
Cc1ccc(C(=O)COC(=O)CNC(=O)c2ccc(N3C(=O)c4ccccc4C3=O)cc2)cc1C was read as ssDAF-12 act -1, DAX1 inh-1 1, hgDAF12 agonist 0, hcDAF-12 act 1 and DAX1 inh-2 0.
Screening NC(=O)c1c(NC(=O)c2ccccc2)sc2c1CCC2 returned ssDAF-12 act 2.1*, DAX1 inh-1 4.5*, hgDAF12 agonist 15*, hcDAF-12 act 16*, DAX1 inh-2 1, LXR ag 2 and hcDAF12 conf 19*.
`CC(C)C[C@H]1COc2ccc(Cl)cc2S(=O)(=O)N1` gave ssDAF-12 act -2, hgDAF12 agonist 0, hcDAF-12 act 0 and DAX1 inh-2 -1.
